This is an account of results in PubChem BioAssay (NCI).

Assay [1] in a line: NCI Yeast Anticancer Drug Screen. Data for the rad50 strain (AID 155).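 Further: 0% = growth of vehicle-only cultures of the same strain.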 The conditions noted are these: S. cerevisiae rad50 strain growth inhibition; at 50.0 µM; active compounds read high. Put shortly: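 Compounds were tested on a yeast strain with an engineered DNA damage repair alteration; the reported value is growth inhibition normalised to vehicle treatment.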
A short description of assay [2]: NCI Yeast Anticancer Drug Screen. Data for the mec2-1 strain (AID 157). The conditions noted are these: S. cerevisiae mec2-1 strain, at 50.0 µM, active compounds read high. Put shortly: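 Compounds were applied to mec2-1 yeast cells. Their growth was then compared with that of vehicle-treated cultures to give growth inhibition.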
A short description of assay [3]: NCI Yeast Anticancer Drug Screen. Data for the sgs1 mgt1 strain (AID 161).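 Further: 0% = growth of cultures given vehicle only.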 The conditions noted are these: S. cerevisiae sgs1 mgt1 strain, at 50.0 µM, active compounds read high. Put shortly: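 This yeast growth screen uses a strain with defined DNA-repair lesions; compound-treated growth is compared with vehicle-treated growth.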
Assay [4] in a line: NCI Yeast Anticancer Drug Screen. Data for the cln2 rad14 strain (AID 165).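 Further: 0% = growth equal to vehicle treated cultures.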 The conditions noted are these: S. cerevisiae cln2 rad14 strain, at 50.0 µM, active compounds read high. In a few lines:
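Strain: cln2 rad14 yeast, altered in cell cycle control and DNA damage repair. Read-out: growth inhibition vs vehicle.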

The nature of assay [5]: NCI Yeast Anticancer Drug Screen. Data for the bub3 strain (AID 167). Particulars: S. cerevisiae bub3 mutant strain, at 50.0 µM, active compounds read high. Put shortly:
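Growth of a checkpoint-deficient yeast mutant is measured after compound exposure. Values represent inhibition relative to vehicle.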

Assay [6] in a line: NCI Yeast Anticancer Drug Screen. Data for the mlh1 rad18 strain (AID 175). Particulars: S. cerevisiae mlh1 rad18 strain growth inhibition; at 50.0 µM; active compounds read high. In a few lines:
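A repair-deficient yeast strain is exposed to test compound, and growth is scored relative to vehicle-treated controls.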

Compounds without any hit were thinned out: in the full panel of roughly 79,000, 15% have a hit. A number with no mark means an inactive call. Active and inactive are the calls of the source. No stated cut-off is given here; in the data, active means growth inhibition above about 70%; inactive means the rest. Where a SMILES comes first, the peptide text is derived from it. [ ]: non-standard residue; d: D form. ΔPro = O=C(O)[CH]1C=CCN1

For the molecule `C/C(=C\C(N)=O)C(C)(C)C`, the growth inhibition was 4.15% in assay [1]; -2.25% in assay [2]; 9.35% in assay [3]; 10.3% in assay [4]; 21.9% in assay [5]; -41.1% in assay [6].
As for `COc1cc(C2C(Cl)C(=O)N2NC(=O)c2ccc(N)cc2)ccc1O` (stereo not given), the growth inhibition was 5.15% in assay [1]; -0.75% in assay [2]; -25.1% in assay [3]; -3.8% in assay [4]; -16.4% in assay [5]; -8.75% in assay [6].
For the molecule `Cc1cc(N(CCC#N)CCC#N)ccc1/C=C(\N=[N+]=[N-])C(=O)NC(=O)COc1ccccc1`, the growth inhibition in assay [1] is 16.1%; in assay [2] it was -19.8%; in assay [3], 4.7%; in assay [4], 11.9%; in assay [5] it was -6.65%; in assay [6] it was -9.05%.
Take `CCCCC1(CCS)C(=O)NC(=Nc2ccccc2)NC1=O` (stereo not given): the growth inhibition in assay [1] is -0.95%; in assay [2], -3.95%; in assay [3], 11.8%; in assay [4], -37.3%; in assay [5], 22.7%; in assay [6], -11.8%.
As to `NC(=O)c1cc(Cl)ccc1O`, the growth inhibition is 14.5% in assay [1]; 12.5% in assay [2]; 18.4% in assay [3]; 3.1% in assay [4]; -4.05% in assay [5]; 11.6% in assay [6].
Turning to `COc1cc(Cl)ccc1NC(=O)Oc1ccc(-c2ccccc2)cc1Cl`, the growth inhibition is 65.8% in assay [1]; 99.5% (active) in assay [2]; 99.5% (active) in assay [3]; 99% (active) in assay [4]; 99.2% (active) in assay [5]; 99.4% (active) in assay [6].
Regarding `COC(=O)N/C(C)=N/OCc1ccccc1`, the growth inhibition in assay [1] is 1.2%; in assay [2] it was 0.6%; in assay [3] it was 4.3%; in assay [4], 8.8%; in assay [5], 15%; in assay [6], -11.7%.
As to `CC(=O)/C=C\c1ccc(-c2ccccc2)cc1`, the growth inhibition is 2.65% in assay [1]; -36.2% in assay [2]; -3.6% in assay [3]; -0.6% in assay [4]; -18.9% in assay [5]; -22.7% in assay [6].
Consider `CCCS(=O)(=O)N1CCCC1`, for which the growth inhibition in assay [1] was -1.25%; in assay [2], -15.8%; in assay [3], -2.1%; in assay [4], -34.5%; in assay [5], -24.4%; in assay [6], -19.4%.
In the case of `O=c1[nH][nH]c(=O)c2c1ccc1oc3ccccc3c12`, the growth inhibition in assay [1] was -13.8%; in assay [2], 0.55%; in assay [3] it was -20.7%; in assay [4] it was 28.2%; in assay [5], 2.55%; in assay [6], 4.4%.
Consider `CCc1ccc(CC)c(OC)c1`, for which the growth inhibition is 16.6% in assay [1]; -1.8% in assay [2]; 0.4% in assay [3]; -27.2% in assay [4]; -11.1% in assay [5]; 18.7% in assay [6].
For `O=C(O)C1C=CCN1C(=O)C1C=CCN1C(=O)C1C=CCN1` (stereo not given) (H-[ΔPro]-[ΔPro]-[ΔPro]-OH; configuration not given here), the growth inhibition was -68.7% in assay [1]; -38.6% in assay [2]; -25.5% in assay [3]; 0.05% in assay [4]; 0.25% in assay [5]; -31.5% in assay [6].
Consider `Cc1cccc(CN)n1`, for which the growth inhibition in assay [1] was -2.55%; in assay [2], -29.2%; in assay [3], 17.4%; in assay [4] it was 4.05%; in assay [5], -5.85%; in assay [6], 2.15%.
`ClC(c1ccccc1)(c1ccccc1)C(Cl)(c1ccccc1)c1ccccc1`: the growth inhibition in assay [1] is 45.9%; in assay [2], 5.05%; in assay [3], 24.1%; in assay [4], 11.8%; in assay [5], 4.6%; in assay [6] it was 26.9%.
As to `CC(C)c1cc(CN(C)C)c(O)c(C(C)(C)C)c1`, the growth inhibition in assay [1] is -25.4%; in assay [2], 23.2%; in assay [3] it was -43.5%; in assay [4], -40%; in assay [5] it was -14.3%; in assay [6] it was -8.3%.
In the case of `COc1ccc(CC(N)C(=O)OC(C)C)cc1` (stereo not given), the growth inhibition is -16.3% in assay [1]; -12.3% in assay [2]; -5.05% in assay [3]; -36% in assay [4]; 11% in assay [5]; 1.4% in assay [6].
For the molecule `O=C(OCN1C(=O)C2C3C=CC(C2C1=O)C1C2C(=O)N(COC(=O)C4CCCN4)C(=O)C2C31)C1CCCN1` (stereo not given), the growth inhibition was 5% in assay [1]; -15.6% in assay [2]; -36.6% in assay [3]; 2.95% in assay [4]; -42.8% in assay [5]; -10.1% in assay [6].
Take `O=C1C2=C(OCO2)C(=O)C2=C1OCO2`: the growth inhibition in assay [1] is 2.65%; in assay [2], 20.8%; in assay [3] it was 21.1%; in assay [4], 3.7%; in assay [5], 9.95%; in assay [6], 3.2%.
With `CCOC(=O)c1cc2cc(Br)ccc2[nH]1`, the growth inhibition in assay [1] is 2%; in assay [2], -24%; in assay [3] it was 8.5%; in assay [4], 5.9%; in assay [5], -2.7%; in assay [6] it was 20.4%.
In the case of `Cc1cc2c(C(C)C)c(O)c(O)c(C=Nc3ccccc3O)c2c(O)c1-c1c(C)cc2c(C(C)C)c(O)c(O)c(C=Nc3ccccc3O)c2c1O`, the growth inhibition is -25.3% in assay [1]; -9.2% in assay [2]; -20.9% in assay [3]; -23.4% in assay [4]; -9.75% in assay [5]; -26.3% in assay [6].
In the case of `COc1cc(OC)cc(OCc2nc3cc(C(F)(F)F)ccc3nc2-c2ccccc2)c1`, the growth inhibition is -17.8% in assay [1]; -3.5% in assay [2]; 5.9% in assay [3]; -6.2% in assay [4]; -0.95% in assay [5]; -53.8% in assay [6].
Take `CCNc1ccc(N=Nc2ccc(-c3ccc(N=Nc4ccc(NCC)c5ccccc45)c(OC)c3)cc2OC)c2ccccc12`: the growth inhibition in assay [1] was -1.15%; in assay [2] it was 18.1%; in assay [3], 5.55%; in assay [4], 23.3%; in assay [5], 26.9%; in assay [6] it was 36%.
Turning to `CCOC(=O)C(CC(C)C)NC(=O)c1cnc2ccccc2c1` (stereo not given), the growth inhibition was 26.6% in assay [1]; -0.7% in assay [2]; 25.6% in assay [3]; -13.8% in assay [4]; 26.2% in assay [5]; 21.9% in assay [6].
As for `Clc1ccc(N=Cc2ccc(C=Nc3ccc(Cl)cc3)cc2)cc1`, the growth inhibition was 8% in assay [1]; 9.25% in assay [2]; 24.1% in assay [3]; 21.6% in assay [4]; 15% in assay [5]; 19.9% in assay [6].
For `CC(C)c1ccccc1[S+]1OC(C)(C)c2ccccc21` (stereo not given), the growth inhibition in assay [1] is -4.9%; in assay [2] it was 21.9%; in assay [3], 6.95%; in assay [4] it was 9.45%; in assay [5], -1.5%; in assay [6] it was -38.7%.
As for `CCC[N+](CCC)=c1ccc2nc3c(C)cc(N(CC)CC)cc3sc-2c1`, the growth inhibition is -60.6% in assay [1]; -6.45% in assay [2]; -20.6% in assay [3]; -126% in assay [4]; -130% in assay [5]; -39.2% in assay [6].
`COC(=O)c1ccc(N(C)CC/C(CNc2nc(N)[nH]c(=O)c2[N+](=O)[O-])=N\NC(N)=O)cc1`: the growth inhibition in assay [1] is 9.35%; in assay [2], 10.6%; in assay [3] it was -2.4%; in assay [4], 6.25%; in assay [5] it was -7.55%; in assay [6] it was -4.15%.
As to `CC(C)(C)C(=O)Cn1nnnc1C(=O)C(C)(C)C`, the growth inhibition is -10.7% in assay [1]; -35.5% in assay [2]; -15.8% in assay [3]; -36.9% in assay [4]; -5.85% in assay [5]; -19.4% in assay [6].
Regarding `Cn1c(=O)c2[nH]c(/N=N\n3ccc4ccccc43)nc2n(C)c1=O`, the growth inhibition in assay [1] was 2.1%; in assay [2], 21.6%; in assay [3], -5.6%; in assay [4] it was -8.85%; in assay [5], 24.6%; in assay [6] it was 4.1%.
Regarding `O=C1c2[nH]c3ccccc3c2CN1CCc1ccccc1`, the growth inhibition in assay [1] is -2.4%; in assay [2] it was -15.9%; in assay [3] it was 4.7%; in assay [4], -14.5%; in assay [5], -4.45%; in assay [6] it was -5.1%.
As for `c1ccc2c(CN3CCN(Cc4c[nH]c5ccccc45)CC3)c[nH]c2c1`, the growth inhibition in assay [1] is 17.1%; in assay [2], -8.75%; in assay [3], -14.5%; in assay [4], -13.8%; in assay [5], -2.8%; in assay [6], -21.9%.
For `O=C(Nc1ccn(C2CCC(COC(c3ccccc3)(c3ccccc3)c3ccccc3)O2)c(=O)n1)c1ccccc1` (stereo not given), the growth inhibition in assay [1] was 8.05%; in assay [2], 19.4%; in assay [3], 27.6%; in assay [4] it was -25%; in assay [5], -26.2%; in assay [6], 16.9%.
As to `Cc1cc(Cl)cc(CN(C)Cn2c(=O)cc[nH]c2=O)c1O`, the growth inhibition in assay [1] is 6.45%; in assay [2], -7.65%; in assay [3], 2.7%; in assay [4] it was -31.9%; in assay [5] it was 8.45%; in assay [6], 2.2%.
For the molecule `CC1(C)N=C(N)N=C(N)N1c1cccc(CCC(=O)Nc2cccnc2)c1`, the growth inhibition in assay [1] is 19.4%; in assay [2] it was 1.4%; in assay [3], 5.2%; in assay [4] it was 9.05%; in assay [5] it was -4.5%; in assay [6], -6.3%.
As to `N#CC(C(=N/NC(N)=S)/C(=N/NC(N)=S)C(C#N)c1ccc(Cl)cc1)c1ccc(Cl)cc1` (stereo not given), the growth inhibition in assay [1] was -16.9%; in assay [2], -19.8%; in assay [3] it was -23.9%; in assay [4] it was -6.85%; in assay [5], -4.95%; in assay [6], -13.1%.
